Test results published in the supplement of paper PMC10849652.
Of roughly 8,800 targets only a part is listed; those with a hit were picked by preference. About 0.5% of all pairs of compound and target were hits. A number with no mark means an inactive call.

Experiments:
Test in all cases: log2 fold change, soluble protein after heating vs DMSO (PISA); higher = thermal stabilisation; K562 lysate, 10 uM; active = over 0.2 and 3.5 SD of the protein, either way, in both replicates (recomputed)
[1] = compound: C1=CC=C(C=C1)[C@H](COC2=CC3=C(C=C2)NC(=O)N3)NC(=O)C4=CC=CN(C4=O)CC5=CC(=C(C=C5)F)F
Procedure, shortened: (§1)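 Log-two fold change in thermal stability relative to solvent controls is reported from duplicates. For each sample, crude K562 extract from dounce-homogenised pellets in PBS pH 7.4 with 1 mM MgCl2, at 1 mg/mL protein, was treated with 10 μM compound for 30 min. Aliquots heated for 3 min across 48°C-58°C were pooled, brought to 0.5% NP-40 at 4°C and cleared at 21,000xg for 90 min. The supernatant was quantified by TMTpro 16plex LC-MS/MS with channel sums equalised.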

[2] = compound: CC1=C(SC2=C1C(=N[C@H](C3=NN=C(N32)C)CC(=O)N)C4=CC=C(C=C4)Cl)C
Procedure, shortened: as §1

[3] = compound: CC1=C2C(=CC=C1)N=C(N(C2=O)C3=CC=CC=C3C)CN4C=NC5=C(N=CN=C54)N
Procedure, shortened: as §1

[4] = compound: Cc1sc2c(c1C)C(c1ccc(Cl)cc1)=N[C@@H](CC(=O)OC(C)(C)C)c1nnc(C)n1-2
Procedure, shortened: as §1

[5] = compound: c1ccc([C@@H]2C[C@H]2NC2CCNCC2)cc1
Procedure, shortened: as §1

Sequence of UniProt Q9BXL7 (Q9BXL7 whole entry, looked up): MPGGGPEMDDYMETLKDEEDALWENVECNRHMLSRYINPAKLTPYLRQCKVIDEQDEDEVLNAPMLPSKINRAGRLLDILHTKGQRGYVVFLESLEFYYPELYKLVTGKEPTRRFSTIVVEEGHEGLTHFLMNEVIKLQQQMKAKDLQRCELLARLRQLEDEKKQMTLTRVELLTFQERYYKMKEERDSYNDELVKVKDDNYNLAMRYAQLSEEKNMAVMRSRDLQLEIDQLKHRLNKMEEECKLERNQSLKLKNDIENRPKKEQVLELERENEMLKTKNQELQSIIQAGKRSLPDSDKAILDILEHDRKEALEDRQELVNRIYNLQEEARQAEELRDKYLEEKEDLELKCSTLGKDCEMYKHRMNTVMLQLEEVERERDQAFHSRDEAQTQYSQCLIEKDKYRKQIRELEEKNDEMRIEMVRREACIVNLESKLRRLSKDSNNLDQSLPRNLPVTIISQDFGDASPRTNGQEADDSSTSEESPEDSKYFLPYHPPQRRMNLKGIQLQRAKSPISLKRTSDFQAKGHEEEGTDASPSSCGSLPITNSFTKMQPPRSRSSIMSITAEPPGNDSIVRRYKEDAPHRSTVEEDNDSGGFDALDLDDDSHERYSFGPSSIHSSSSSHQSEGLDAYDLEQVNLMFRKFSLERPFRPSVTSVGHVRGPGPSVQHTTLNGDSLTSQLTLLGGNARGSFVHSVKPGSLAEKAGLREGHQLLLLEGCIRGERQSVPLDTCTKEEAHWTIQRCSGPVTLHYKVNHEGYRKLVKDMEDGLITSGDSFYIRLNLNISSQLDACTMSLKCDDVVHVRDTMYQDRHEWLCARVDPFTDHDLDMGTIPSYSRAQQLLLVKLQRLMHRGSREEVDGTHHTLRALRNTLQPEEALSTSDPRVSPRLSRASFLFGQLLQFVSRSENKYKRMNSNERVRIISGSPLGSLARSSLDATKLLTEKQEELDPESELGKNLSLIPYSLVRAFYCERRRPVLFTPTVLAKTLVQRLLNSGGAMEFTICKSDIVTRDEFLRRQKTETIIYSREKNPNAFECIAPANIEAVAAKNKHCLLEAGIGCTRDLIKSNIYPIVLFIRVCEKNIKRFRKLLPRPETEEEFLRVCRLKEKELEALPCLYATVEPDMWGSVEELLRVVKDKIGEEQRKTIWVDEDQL
Sequence of UniProt Q14012 (Q14012 whole entry, looked up): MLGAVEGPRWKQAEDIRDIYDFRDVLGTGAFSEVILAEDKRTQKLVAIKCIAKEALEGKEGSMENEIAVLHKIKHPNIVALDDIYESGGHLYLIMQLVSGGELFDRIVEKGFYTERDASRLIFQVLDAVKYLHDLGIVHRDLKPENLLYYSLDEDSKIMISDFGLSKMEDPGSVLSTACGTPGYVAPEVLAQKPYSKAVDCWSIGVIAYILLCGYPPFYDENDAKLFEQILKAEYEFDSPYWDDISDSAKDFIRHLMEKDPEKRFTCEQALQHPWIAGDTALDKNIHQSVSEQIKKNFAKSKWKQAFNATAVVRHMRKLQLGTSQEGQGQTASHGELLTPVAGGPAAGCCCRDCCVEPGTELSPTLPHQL
Sequence of UniProt Q8N7R7 (Q8N7R7 whole entry, looked up): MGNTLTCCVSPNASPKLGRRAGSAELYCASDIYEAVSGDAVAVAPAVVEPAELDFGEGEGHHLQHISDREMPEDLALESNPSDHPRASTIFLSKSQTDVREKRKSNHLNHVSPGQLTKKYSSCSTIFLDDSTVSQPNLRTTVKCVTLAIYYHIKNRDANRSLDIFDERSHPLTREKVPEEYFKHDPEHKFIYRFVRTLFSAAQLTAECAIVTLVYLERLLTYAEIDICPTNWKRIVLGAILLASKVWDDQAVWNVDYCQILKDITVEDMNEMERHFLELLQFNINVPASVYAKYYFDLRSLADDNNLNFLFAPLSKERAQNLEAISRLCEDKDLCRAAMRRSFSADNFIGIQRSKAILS
Sequence of UniProt Q8IWY9 (Q8IWY9 whole entry, looked up): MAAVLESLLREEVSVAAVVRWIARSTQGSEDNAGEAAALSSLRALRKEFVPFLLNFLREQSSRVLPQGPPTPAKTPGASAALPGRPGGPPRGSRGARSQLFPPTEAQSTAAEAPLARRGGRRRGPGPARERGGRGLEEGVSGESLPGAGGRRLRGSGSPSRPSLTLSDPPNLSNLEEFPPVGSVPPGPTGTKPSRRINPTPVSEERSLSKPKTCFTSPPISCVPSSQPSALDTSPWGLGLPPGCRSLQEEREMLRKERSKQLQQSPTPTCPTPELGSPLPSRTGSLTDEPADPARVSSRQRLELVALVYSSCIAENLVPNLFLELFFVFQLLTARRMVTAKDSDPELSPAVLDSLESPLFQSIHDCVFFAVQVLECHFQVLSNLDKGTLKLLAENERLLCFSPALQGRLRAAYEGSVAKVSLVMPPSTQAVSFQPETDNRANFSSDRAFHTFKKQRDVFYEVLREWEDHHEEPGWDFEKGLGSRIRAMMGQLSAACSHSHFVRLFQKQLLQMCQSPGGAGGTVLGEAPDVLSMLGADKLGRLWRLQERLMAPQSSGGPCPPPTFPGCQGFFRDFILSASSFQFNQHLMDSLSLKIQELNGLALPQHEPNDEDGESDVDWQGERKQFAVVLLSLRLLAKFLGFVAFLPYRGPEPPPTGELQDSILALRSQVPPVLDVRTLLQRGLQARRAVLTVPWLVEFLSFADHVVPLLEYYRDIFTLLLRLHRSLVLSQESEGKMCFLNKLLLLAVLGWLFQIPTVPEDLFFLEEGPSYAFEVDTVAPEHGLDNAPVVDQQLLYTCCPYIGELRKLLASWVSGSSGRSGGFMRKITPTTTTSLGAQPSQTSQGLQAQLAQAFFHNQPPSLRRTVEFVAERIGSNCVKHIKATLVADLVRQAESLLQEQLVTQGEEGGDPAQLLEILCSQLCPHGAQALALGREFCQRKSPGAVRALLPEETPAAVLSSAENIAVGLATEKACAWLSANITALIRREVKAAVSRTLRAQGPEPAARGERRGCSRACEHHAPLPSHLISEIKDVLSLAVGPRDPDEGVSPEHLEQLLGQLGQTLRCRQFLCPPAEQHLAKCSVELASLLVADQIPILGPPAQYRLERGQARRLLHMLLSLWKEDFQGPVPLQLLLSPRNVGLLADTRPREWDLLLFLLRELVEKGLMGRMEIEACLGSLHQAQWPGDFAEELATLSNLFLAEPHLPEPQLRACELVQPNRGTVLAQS
Sequence of UniProt O75419 (O75419 whole entry, looked up): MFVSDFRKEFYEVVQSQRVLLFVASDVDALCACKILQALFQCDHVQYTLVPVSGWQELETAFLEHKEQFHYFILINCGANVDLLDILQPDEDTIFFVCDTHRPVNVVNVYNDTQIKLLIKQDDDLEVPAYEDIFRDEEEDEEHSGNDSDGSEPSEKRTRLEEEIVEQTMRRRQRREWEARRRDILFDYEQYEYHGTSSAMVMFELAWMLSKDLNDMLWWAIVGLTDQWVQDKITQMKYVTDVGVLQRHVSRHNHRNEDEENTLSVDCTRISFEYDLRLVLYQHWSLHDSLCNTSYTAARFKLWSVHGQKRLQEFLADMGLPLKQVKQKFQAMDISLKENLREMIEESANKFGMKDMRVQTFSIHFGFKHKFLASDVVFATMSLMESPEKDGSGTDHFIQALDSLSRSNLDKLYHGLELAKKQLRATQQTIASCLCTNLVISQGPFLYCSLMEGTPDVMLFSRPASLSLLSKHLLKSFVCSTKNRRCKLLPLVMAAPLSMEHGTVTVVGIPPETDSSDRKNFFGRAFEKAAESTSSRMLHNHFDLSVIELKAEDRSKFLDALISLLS
Sequence of UniProt Q96RR4 (Q96RR4 whole entry, looked up): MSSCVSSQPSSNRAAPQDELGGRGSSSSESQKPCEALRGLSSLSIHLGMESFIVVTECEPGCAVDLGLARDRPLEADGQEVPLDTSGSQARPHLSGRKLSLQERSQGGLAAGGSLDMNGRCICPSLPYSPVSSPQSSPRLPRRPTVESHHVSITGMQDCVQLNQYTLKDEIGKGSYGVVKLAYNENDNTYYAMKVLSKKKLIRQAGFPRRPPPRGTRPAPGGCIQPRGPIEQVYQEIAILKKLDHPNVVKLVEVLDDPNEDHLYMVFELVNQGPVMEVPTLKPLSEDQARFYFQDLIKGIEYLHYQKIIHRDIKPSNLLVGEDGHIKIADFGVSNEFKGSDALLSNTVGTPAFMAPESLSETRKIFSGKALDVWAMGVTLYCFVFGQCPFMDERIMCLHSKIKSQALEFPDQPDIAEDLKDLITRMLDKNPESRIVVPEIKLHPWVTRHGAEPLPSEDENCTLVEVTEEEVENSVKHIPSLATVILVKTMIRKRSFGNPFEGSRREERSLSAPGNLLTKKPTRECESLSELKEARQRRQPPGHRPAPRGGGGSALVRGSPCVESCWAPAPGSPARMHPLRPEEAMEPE
Sequence of UniProt O75794 (O75794 whole entry, looked up): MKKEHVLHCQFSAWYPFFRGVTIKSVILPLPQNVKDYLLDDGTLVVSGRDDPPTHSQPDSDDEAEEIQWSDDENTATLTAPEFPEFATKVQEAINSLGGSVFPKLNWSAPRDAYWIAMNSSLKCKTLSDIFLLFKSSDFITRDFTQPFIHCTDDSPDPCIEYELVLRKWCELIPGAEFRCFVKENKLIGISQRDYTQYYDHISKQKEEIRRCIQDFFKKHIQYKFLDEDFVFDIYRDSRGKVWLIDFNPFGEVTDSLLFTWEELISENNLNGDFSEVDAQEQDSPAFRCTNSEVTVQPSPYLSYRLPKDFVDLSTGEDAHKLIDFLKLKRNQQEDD
Sequence of UniProt Q9UEE9 (Q9UEE9 whole entry, looked up): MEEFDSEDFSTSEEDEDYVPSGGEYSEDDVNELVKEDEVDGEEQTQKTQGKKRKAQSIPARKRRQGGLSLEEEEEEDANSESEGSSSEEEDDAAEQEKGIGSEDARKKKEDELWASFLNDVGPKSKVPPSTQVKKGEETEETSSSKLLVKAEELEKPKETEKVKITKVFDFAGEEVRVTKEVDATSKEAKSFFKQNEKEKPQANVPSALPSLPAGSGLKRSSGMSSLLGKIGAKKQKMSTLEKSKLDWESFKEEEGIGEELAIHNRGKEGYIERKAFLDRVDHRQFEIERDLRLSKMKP

| Target | log2 fold change [1] | log2 fold change [2] | log2 fold change [3] | log2 fold change [4] | log2 fold change [5] |
| --- | --- | --- | --- | --- | --- |
| CHCHD1 (UniProt Q96BP2) | -0.026 | 0.024 | -0.04 | -0.091 | 0.627 (active) |
| CDC45 isoform 3 (UniProt O75419) | 0.076 | -0.01 | 0 | -0.018 | 0.026 |
| CARD11 (UniProt Q9BXL7) | 0.193 | 0.252 | 0 | -0.084 | -0.019 |
| CDAN1 (UniProt Q8IWY9) | -0.011 | 0.011 | 0.062 | 0.026 | 0.005 |
| CHD3 isoform 3 (UniProt Q12873) | -0.009 | 0.027 | 0.024 | 0.035 | 0.038 |
| CAMKK1 isoform 2 (UniProt Q8N5S9) | 0.006 | 0.03 | 0.011 | 0.071 | -0.103 |
| CAMKK2 (UniProt Q96RR4) | 0.002 | -0.047 | 0.072 | 0.051 | -0.013 |
| CCNYL1 (UniProt Q8N7R7) | -0.007 | -0.089 | -0.009 | -0.058 | -0.079 |
| CDKN2AIP (UniProt Q9NXV6) | 0.01 | 0.024 | 0.027 | -0.041 | -0.013 |
| BCAR1 isoform 6 (UniProt P56945) | 0.01 | 0.013 | -0.045 | -0.043 | 0.107 |
| ATG7 (UniProt O95352) | 0.014 | 0.003 | 0.028 | -0.014 | 0.044 |
| CFDP1 (UniProt Q9UEE9) | 0.051 | -0.03 | -0.017 | -0.03 | -0.124 |
| ATM (UniProt Q13315) | -0.015 | 0.013 | -0.037 | 0.038 | -0.036 |
| CDC123 (UniProt O75794) | -0.035 | 0.02 | -0.038 | 0.073 | 0.004 |
| BTK isoform 2 (UniProt Q06187) | -0.049 | -0.033 | 0.012 | -0.002 | -0.064 |
| CAMK1 (UniProt Q14012) | 0.096 | 0.014 | -0.007 | 0.026 | -0.047 |
| CANX isoform 2 (UniProt P27824) | 0.05 | -0.022 | -0.005 | -0.027 | -0.046 |
| CELF2 isoform 3 (UniProt O95319) | -0.009 | -0.012 | 0.005 | 0.012 | 0.08 |
